Source: PubChem BioAssay (Buhrlage Lab, Dana-Farber Cancer Institute and Novartis Institutes for BioMedical Research (Cambridge, Mass))
Rows were chosen to be rich in hits. Some 13% of all compounds tested hit in one or more screens of this group.
USP17 block: inhibitors of human USP17 deubiquitinase | purified USP17, Ub-rhodamine cleavage fluorescence, 3 h | inhibition, % at 50 µM | 47,000 compounds, 6.5% hits
USP10 block: inhibitors of human USP10 deubiquitinase | Ubiquitin carboxyl-terminal hydrolase 10 (Homo sapiens), Q14694 | purified USP10, Ub-rhodamine fluorescence, 60 min | inhibition, % at 20 µM | 47,000 compounds, 1.1% hits | AID 1645856, 2021
USP28 inh: inhibitors of human USP28 deubiquitinase | 47,000 compounds, 3% hits | Ubiquitin carboxyl-terminal hydrolase 28 (Homo sapiens), Q96RU2 | purified USP28, Ub-rhodamine cleavage fluorescence, 30 min | inhibition, % at 25 µM
Target sequence (Q96RU2 whole entry, looked up): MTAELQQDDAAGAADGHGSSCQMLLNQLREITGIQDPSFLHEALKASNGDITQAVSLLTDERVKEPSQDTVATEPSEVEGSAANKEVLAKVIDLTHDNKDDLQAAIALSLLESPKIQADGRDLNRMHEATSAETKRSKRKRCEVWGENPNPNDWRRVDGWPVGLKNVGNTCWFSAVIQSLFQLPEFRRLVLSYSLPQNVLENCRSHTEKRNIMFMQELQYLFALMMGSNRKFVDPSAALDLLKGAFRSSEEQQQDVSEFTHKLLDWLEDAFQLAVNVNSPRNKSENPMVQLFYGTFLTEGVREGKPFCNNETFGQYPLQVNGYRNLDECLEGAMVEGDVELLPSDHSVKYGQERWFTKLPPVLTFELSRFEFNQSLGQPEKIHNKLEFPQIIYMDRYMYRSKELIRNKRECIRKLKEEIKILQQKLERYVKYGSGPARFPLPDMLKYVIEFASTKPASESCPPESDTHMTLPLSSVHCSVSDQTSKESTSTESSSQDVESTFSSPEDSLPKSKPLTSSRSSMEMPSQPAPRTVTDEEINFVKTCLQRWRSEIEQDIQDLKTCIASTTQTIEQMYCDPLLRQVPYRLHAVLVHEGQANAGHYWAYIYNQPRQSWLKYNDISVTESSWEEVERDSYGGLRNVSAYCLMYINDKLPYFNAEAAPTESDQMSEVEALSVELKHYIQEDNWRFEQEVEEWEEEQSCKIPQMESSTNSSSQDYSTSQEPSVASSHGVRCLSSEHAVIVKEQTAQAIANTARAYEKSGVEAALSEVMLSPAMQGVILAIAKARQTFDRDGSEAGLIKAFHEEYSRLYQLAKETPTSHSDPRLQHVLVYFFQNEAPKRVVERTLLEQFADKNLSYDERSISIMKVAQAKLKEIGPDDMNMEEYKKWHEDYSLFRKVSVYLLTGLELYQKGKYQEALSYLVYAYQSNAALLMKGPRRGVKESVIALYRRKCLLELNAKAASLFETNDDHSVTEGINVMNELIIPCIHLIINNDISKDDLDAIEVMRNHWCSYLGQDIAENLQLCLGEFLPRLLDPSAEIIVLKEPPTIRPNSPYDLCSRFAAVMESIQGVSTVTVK
USP8 block: inhibitors of human USP8 deubiquitinase. inhibition, % at 20 µM. purified USP8, Ub-rhodamine cleavage fluorescence, 30 min. 47,000 compounds, 4.2% hits. Ubiquitin carboxyl-terminal hydrolase 8 (Homo sapiens), P40818
USP30 block: inhibitors of human USP30 deubiquitinase | Ubiquitin carboxyl-terminal hydrolase 30 (Homo sapiens), Q70CQ3 | AID 1645860, 2021 | inhibition, % at 25 µM | 47,000 compounds, 5.3% hits | purified USP30, Ub-rhodamine cleavage fluorescence
Large screens that a line does not name were inactive. Cut-off read from the data, not from the text of the source: active = inhibition above about 30%; inactive = the rest.

N#Cc1cc([N+](=O)[O-])ccc1NCC1COc2ccccc2O1 (stereo unspecified)	USP28 inh 47.0
CC(=O)c1cccc(S(=O)(=O)N2CCC(C(=O)Oc3ccc(-c4nnco4)cc3)CC2)c1	USP8 block 39
Cc1cccc(C(=O)OCC(=O)NCCc2ccccc2)c1O	none
Cc1cc(C(=O)N2CC(C(=O)Nc3cc(C(F)(F)F)ccc3Cl)C2)no1	USP17 block 41, USP30 block 70
Cc1cccc(N(C)C(=O)c2nn(C)c3c2COc2ccccc2-3)c1	none
CN(C)C(=O)c1ccc(-c2ccc(N3CCCCC3)nc2)cc1	none
O=C(NC1CCCCCC1)c1cc(-c2cccnc2)n[nH]1	none
COc1cc([C@@H]2c3cc4c(cc3[C@H](O)[C@H]3COC(=O)[C@@H]23)OCO4)cc(OC)c1OC	USP17 block 62.8, USP28 inh 34.8, USP30 block 70.5
O=C(/C=C/c1c(F)cccc1Cl)N1CCc2ccccc2C1	USP17 block 75, USP28 inh 43, USP8 block 93
CC(C)c1ccc(NC(=O)Cn2c(CNC(=O)c3ccccc3)nc3ccccc32)cc1	none
Cc1cncc(C2CCCN(C(=O)c3ccc4nc[nH]c4c3)C2)n1 (stereo unspecified)	none
COc1ccc(-c2cc(=O)c3cc(OC(=O)C4CCCCC4)ccc3o2)cc1	none
O=C(c1cc(-c2ccncc2)n[nH]1)N1CCN(C(=O)C2CCCC2)CC1	none
O=C(Nc1cccc(-c2nc3ccccc3[nH]2)c1)c1cc2ccccc2oc1=O	USP17 block 59.5, USP30 block 37.2
CCOc1ccc2[nH]c(=O)c(CN(C(=O)c3cccs3)C3CCCC3)cc2c1	USP17 block 65.8
Cc1ccc(C2N3CC4(C)CN2CC(c2ccccc2)(C3)C4=O)cc1 (stereo unspecified)	USP30 block 34
CNC(=O)c1cc2nc(N(C)C)n(-c3ccc(F)cc3)c2s1	USP17 block 71, USP28 inh 46, USP8 block 89
Cc1ccc(S(=O)(=O)NCC(=O)OC(C(=O)Nc2cc(C)ccc2C)c2ccccc2)cc1 (stereo unspecified)	USP17 block 51, USP30 block 47
CNc1nc2c(c(=O)n1Cc1ccccc1)CN(C(=O)Nc1ccccc1)CC2	none
COc1cccc(CN2CCCN(CC(=O)Nc3ccccc3)S2(=O)=O)c1	none
O=C(Nc1cc(=O)[nH]c2nc(Cc3ccccc3)nn12)c1ccc(F)cc1	none
C[C@@H](NC(=O)c1cccnc1)C(=O)N1CCN(c2ccc(Cl)cc2)CC1	none
Cc1cccc(N2CCN(C(=O)c3snc(-c4ccncc4)c3N)CC2)c1	none
Cc1cccc(N2CCN(C(=O)Cn3c(=O)[nH]c4ccccc4c3=O)CC2)c1C	none
COc1cccc(-c2noc(-c3occc3Br)n2)c1	USP17 block 40
COc1ccc(-c2nc(-c3cn(-c4cccc(Cl)c4)nn3)no2)c(OC)c1	USP17 block 64.9, USP10 block 34.0 (no result: USP28 inh, USP30 block)
COc1cc(N)c(Cl)cc1C(=O)OCC(=O)Nc1ccc(N2CCOCC2)cc1	USP17 block 38.1, USP8 block 38.7
COc1cccc(-c2noc(NCCc3ccc(SC)cc3)n2)c1	USP28 inh 32
CC(C)CNc1nc2c(cc1C(=O)NCC1CC1)CCNCC2	USP30 block 44.8
COC(=O)CC1CC2=C(C(=O)c3c(O)cccc3C2=O)C(C)O1 (stereo unspecified)	USP17 block 42, USP28 inh 40
Cc1cccc(NC(=O)Cn2cc(C(=O)N3CCOCC3)c(=O)c3ccc(C)nc32)c1	USP8 block 35
Cc1c(C2c3ccccc3C(=O)N2CC(=O)NCC(N)=O)c2ccccc2n1C (stereo unspecified)	none
COc1cn(-c2ccc(F)cc2)nc1C(=O)Nc1ccc(F)c(F)c1	USP17 block 35, USP30 block 32
Cc1cccc(-c2cc(C(=O)Nc3ccccc3F)[nH]n2)c1O	USP17 block 90, USP28 inh 36, USP30 block 58
Cc1cc(-c2ccc(S(=O)(=O)NC3CCN(Cc4ccccc4)CC3)s2)on1	none
O=C(COC(=O)c1cc2ccccc2cc1O)NCCc1ccccc1	USP8 block 42.2
CC(C)CCNC(=O)CSc1nc(-c2cccc(Cl)c2)nc2cc(=O)[nH]n12	USP17 block 42
CCCCNC(=O)CCCn1c(=O)c2ccccc2n(CC(=O)NCCC2=CCCCC2)c1=O	none
COc1ccccc1Cc1nc(-c2cn(-c3cccc(F)c3)nn2)no1	USP30 block 33.5
COc1ccccc1CNC(=O)c1ccccc1-c1ccccc1	none
CCc1cc2c(=O)[nH]c(Cc3ccc(OC)cc3)nc2s1	USP17 block 58.0, USP8 block 34.8, USP30 block 39.6
Cc1nc(-c2csc(S(=O)(=O)N3c4ccccc4CC3C)c2)no1 (stereo unspecified)	none
Cc1c(C(=O)NCc2ccco2)oc2c1/C(=N\O)CCC2	USP17 block 31.2
Cc1cc(C)c(O)c(-c2cc(C(=O)Nc3ccccc3Cl)[nH]n2)c1	USP17 block 68, USP8 block 97, USP30 block 46
CSCc1cc(NCc2ccccc2)nc(-c2ccncc2)n1	USP30 block 41
O=C(c1noc2c1CCCC2)N1CCCC1c1ccnc(=O)[nH]1 (stereo unspecified)	none
O=C(O)CC1C(=O)Nc2c(O)cccc21 (stereo unspecified)	none
COc1ccc2c(C)c(CCC(=O)N3CCN(c4ccccc4)CC3)c(=O)oc2c1	none
O=C(NC1CCCCC1)N1CC(c2nc(-c3ccc[nH]c3=O)no2)C1	none
COc1ccc(NC(=O)Cn2c(=O)n(CCCC(=O)NCCc3ccc(OC)c(OC)c3)c(=O)c3ccccc32)cc1Cl	none
Cc1ccccc1C(C)NC(=O)c1cccc2ncccc12 (stereo unspecified)	none
Cc1nc2c(c3c1COC(C)(C)C3)c(=O)ncn2Cc1ccccc1	none
COc1ccccc1NS(=O)(=O)c1ccc2oc(SCc3cn4c(C)cc(C)nc4n3)nc2c1	USP30 block 30.6 (no result: USP17 block)
Cc1cc(C(=O)Nc2cc(C)n(Cc3ccc(Cl)cc3)n2)no1	USP28 inh 72
Cc1ccc(-c2noc(CNc3ccc(Oc4ccccc4)cc3)n2)cc1	USP8 block 79
O=C(O)/C(=C/c1ccc(Br)cc1)NC(=O)c1ccco1	none (no result: USP28 inh, USP30 block)
